From PubChem BioAssay (Tox21)
Results filed as inconclusive are left out. A call without a number means that no potency is given here. Calls of active or inactive are those of the source. Unless noted, calls come from the whole dose curve; as a rule, active = well fitted curve in the direction sought with a large enough effect in the repeat runs; inconclusive = weak or mixed curves; inactive = no such curve, though single readings can be large; an effect the other way counts as inactive or inconclusive.

Tests used:
[1] = qHTS assay to identify small molecule agonists of the sonic hedgehog signaling (Shh) pathway (AID 1259368; calls by dose curve;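 note: NIH/3T3-derived 3T3Gli1-Luc cells carrying a stable Gli1-driven firefly luciferase reporter; series mostly up to about 92 µM; nearly all actives have a fitted effect of over 15% in size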)
In short: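 Luminescent signal was taken as a measure of Gli1-controlled luciferase expression in stably transfected NIH/3T3-derived cells that had been treated for 24 hr with compounds delivered in DMSO.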

[2] = qHTS assay to identify small molecule antagonists of the sonic hedgehog signaling (Shh) pathway (AID 1259369; calls by dose curve; note: nearly all actives have a fitted effect of over 45% in size; note: potency is the fitted concentration of half-maximal effect)
In short: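 Screening used 3T3Gli1-Luc cells at 2,000 per well, compounds delivered in DMSO, and conditioned medium as agonist stimulus; plates incubated 24hr at 37 C and 5% CO2 before a 30min luciferase step.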

[3] = target: Estrogen receptor beta (Homo sapiens) (UniProt Q92731); test: qHTS assay to identify small molecule agonists of the estrogen receptor beta (ER-beta) signaling pathway (AID 1259377; active = well fitted activation curve with a large enough effect in the signal ratio in the repeat runs, not every such curve was filed as active; the % refers to the signal ratio)
In short: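 Screening used GripTite ER-beta-UAS-bla cells held in 2% charcoal-stripped FBS medium. After overnight (16 hr) compound incubation at 37C, beta-lactamase activity was detected with a FRET substrate by fluorescence.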

[4] = target: Estrogen receptor beta (Homo sapiens) (UniProt Q92731); test: qHTS assay to identify small molecule antagonists of the estrogen receptor beta (ER-beta) signaling pathway (AID 1259378; active = well fitted inhibition curve with a large enough effect in the signal ratio in the repeat runs, not every such curve was filed as active; the % refers to the signal ratio)
In short: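 ER-beta-UAS-bla HEK293T (GripTite) cells in 2% charcoal-stripped FBS medium were preincubated 6 hr at 37C, dosed with compound, then stimulated with 1 nM E2 (final) for 16 hr; beta-lactamase reporter read by B/G FRET fluorescence after 2 hr substrate loading.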

[5] = qHTS assay to identify small molecule agonists of the androgen receptor (AR) signaling pathway in the presence of an antagonist - cell viability counter screen (AID 1259379);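 note: MDA-kb2 human breast cancer cells carrying an MMTV luciferase reporter; series mostly up to about 92 µM; nearly all actives have a fitted effect of over 25% in size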
In short: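 In MDA-kb2 cells (human breast carcinoma, MMTV-luciferase), compounds at 15 concentrations plus 3.0uM nilutamide; 16 hr, 37C, 0% CO2; CellTiter-Fluor fluorescence read for viability.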

[6] = qHTS assay to identify small molecule agonists of the estrogen receptor beta (ER-beta) signaling pathway - cell viability counter screen (AID 1259380); note: nearly all actives have a fitted effect of over 30% in size
In short: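 Viability of ER-beta-UAS-bla HEK293T cells was determined by CellTiter-Glo luminescence following 16 hr treatment with test compounds at 37C.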

[7] = target: Androgen receptor (Homo sapiens) (UniProt P10275); test: qHTS assay to identify small molecule agonists of the androgen receptor (AR) signaling pathway in the presence of an antagonist (AID 1259381; calls by dose curve; note: nearly all actives have a fitted effect of over 15% in size)
In short: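 Here, 15-concentration compound series were pin-transferred onto MDA-kb2 MMTV-luciferase cells already dosed with nilutamide (3.0uM final). After 16hr at 37C, ONE-Glo was added and luminescence read 30min later at room temperature.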

[8] = qHTS assay to identify small molecule antagonists of the estrogen receptor beta (ER-beta) signaling pathway - cell viability counter screen (AID 1259382); note: series mostly up to about 92 µM; nearly all actives have a fitted effect of over 55% in size
In short: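 Tox21 10K library tested in qHTS format on ER-beta-bla HEK293T cells stimulated with 1nM E2; 16 hr treatment at 37C. Same-well CellTiter-Glo luminescence served as the cell viability measure.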

[9] = target: Estrogen receptor (Homo sapiens) (UniProt P03372); test: qHTS assay to identify small molecule agonists of the estrogen receptor alpha (ER-alpha) signaling pathway in the presence of an antagonist (AID 1259383; calls by dose curve; note: top concentration of the series differs between compounds; nearly all actives have a fitted effect of over 15% in size)
In short: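 In VM7Luc4E2 cells, 4,000 per well, compounds at 15 concentrations were co-incubated 22hr at 37C with 10.0nM final ICI-182,780. Luminescence from the stably transfected 4×ERE-luciferase reporter was recorded 30min after ONE-Glo addition.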

[10] = qHTS assay to identify small molecule agonists of the estrogen receptor alpha (ER-alpha) signaling pathway in the presence of an antagonist - cell viability counter screen (AID 1259386);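 note: series mostly up to about 92 µM; cells exposed to compounds for 22 h at 37 °C before the viability read; nearly all actives have a fitted effect of over 30% in size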
In short: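 Fluorescent CellTiter-Fluor viability signal from VM7Luc4E2 cells, with the reagent added during the final hour of a 22hr compound exposure at 37C in the presence of 10.0nM ICI-182,780.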

[11] = target: Progesterone receptor (Homo sapiens) (UniProt P06401); test: qHTS assay to identify small molecule agonists of the progesterone receptor (PR) signaling pathway (AID 1346784; calls by dose curve; note: nearly all actives have a fitted effect of over 30% in size)
In short: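 Seed PR-UAS-bla HEK 293T cells (2% charcoal-stripped FBS), incubate 6 hr at 37C; add compounds in DMSO, 16 hr at 37C; add LiveBLAzer B/G substrate, 2 hr RT; read fluorescence intensity.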

[12] = qHTS assay to identify small molecule antagonists of the progesterone receptor (PR) signaling pathway - cell viability counter screen (AID 1346798); note: nearly all actives have a fitted effect of over 50% in size; note: potency is the fitted concentration of half-maximal effect
In short: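 Measures cytotoxicity in parallel with the PR antagonist reporter read: HEK293T PR-UAS-bla cells get compound and R5020 for 16 hr, and remaining viable cells are quantified by CellTiter-Glo luminescence.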

[13] = qHTS assay to identify small molecule agonists of the progesterone receptor (PR) signaling pathway - cell viability counter screen (AID 1346799; calls by dose curve; note: nearly all actives have a fitted effect of over 45% in size; note: potency is the fitted concentration of half-maximal effect)
In short: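 Using the same plates as the PR reporter screen, HEK293T PR-UAS-bla cells received compounds for 16 hr at 37C and were then lysed with CellTiter-Glo; luminescence was read 30 min later at room temperature.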

[14] = qHTS assay to identify small molecule antagonists of the TGF-beta/Smad signaling pathway - cell viability counter screen (AID 1346824); note: nearly all actives have a fitted effect of over 50% in size
In short: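 SBE-bla HEK 293T cells were plated overnight at 37 C, then given compounds in DMSO plus TGF-beta1 (added as 0.25 ng/mL solution) for 5 hr. After the bla read, CellTiter-Glo was added to the same wells and luminescence read after 30 min at room temperature.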

[15] = qHTS assay to identify small molecule agonists of the TGF-beta/Smad signaling pathway - cell viability counter screen (AID 1346829); note: top concentration of the series differs between compounds; nearly all actives have a fitted effect of over 45% in size
In short: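 Compound-treated SBE-bla HEK 293T cells (5 hr, 37 C) were assessed for viability with CellTiter-Glo in parallel with the reporter read.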

[16] = target: Thyrotropin-releasing hormone receptor (Homo sapiens) (UniProt P34981); test: qHTS assay to identify small molecule antagonists of the thyrotropin-releasing hormone receptor (TRHR) signaling pathway (AID 1346877; active = well fitted inhibition curve with a large enough effect in the repeat runs, not every such curve was filed as active; note: series mostly up to about 51 µM)
In short: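 In this cell-based calcium flux format, HEK293 cells expressing TRHR received test compound for 5 min before the agonist TRH (1 nM final). Dye loading lasted 2 h at 37 °C.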

[17] = target: Thyrotropin receptor (Homo sapiens) (UniProt P16473); test: qHTS assay to identify small molecule antagonists of the thyroid stimulating hormone receptor (TSHR) signaling pathway (AID 1259385; calls by dose curve; note: nearly all actives have a fitted effect of over 20% in size)
In short: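 TSHR-HEK293 cells were plated and held 18 h at 37C/5% CO2, then given compound plus Ro20-1724 and stimulated with TSH at 1.5 ng/mL final. After 30 min at room temperature, cAMP was detected with cAMP-d2/anti-cAMP-cryptate (1 h) by fluorescence.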

[18] = target: Progesterone receptor (Homo sapiens) (UniProt P06401); test: qHTS assay to identify small molecule antagonists of the progesterone receptor (PR) signaling pathway (AID 1346795; active = well fitted inhibition curve with a large enough effect in the signal ratio in the repeat runs, not every such curve was filed as active; the % refers to the signal ratio; note: potency is the fitted concentration of half-maximal effect)
In short: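 Screening used a GripTite HEK293T line with PR-responsive UAS-beta-lactamase. Cells were challenged with compound in the presence of 1 nM R5020 final for 16 hr at 37C; B/G FRET substrate, 2 hr room temperature, fluorescence.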

[19] = qHTS assay to identify small molecule agonists of the TGF-beta/Smad signaling pathway (AID 1346859; active = well fitted activation curve with a large enough effect in the signal ratio in the repeat runs, not every such curve was filed as active; the % refers to the signal ratio; note: series mostly up to about 77 µM)
In short: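 Beta-lactamase reporter activity downstream of Smad binding elements was measured in stably transfected HEK 293T cells; compounds were incubated for 5 hr, substrate for 2 hr at room temperature.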

[20] = qHTS assay to identify small molecule agonists or antagonists of the thyroid stimulating hormone receptor (TSHR) signaling pathway - wild type cell line counter screen (AID 1259384; calls by dose curve)
In short: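 Wild-type HEK293 cells were plated 18 h at 37 C/5% CO2, pin-dosed with compound plus Ro20-1724 medium, held 30 min at room temperature, then given cAMP-d2 and anti-cAMP-cryptate; fluorescence was read after 1 h. Fifteen concentrations, triplicate.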

Progesterone receptor (Homo sapiens), sequence (P06401 whole entry, looked up): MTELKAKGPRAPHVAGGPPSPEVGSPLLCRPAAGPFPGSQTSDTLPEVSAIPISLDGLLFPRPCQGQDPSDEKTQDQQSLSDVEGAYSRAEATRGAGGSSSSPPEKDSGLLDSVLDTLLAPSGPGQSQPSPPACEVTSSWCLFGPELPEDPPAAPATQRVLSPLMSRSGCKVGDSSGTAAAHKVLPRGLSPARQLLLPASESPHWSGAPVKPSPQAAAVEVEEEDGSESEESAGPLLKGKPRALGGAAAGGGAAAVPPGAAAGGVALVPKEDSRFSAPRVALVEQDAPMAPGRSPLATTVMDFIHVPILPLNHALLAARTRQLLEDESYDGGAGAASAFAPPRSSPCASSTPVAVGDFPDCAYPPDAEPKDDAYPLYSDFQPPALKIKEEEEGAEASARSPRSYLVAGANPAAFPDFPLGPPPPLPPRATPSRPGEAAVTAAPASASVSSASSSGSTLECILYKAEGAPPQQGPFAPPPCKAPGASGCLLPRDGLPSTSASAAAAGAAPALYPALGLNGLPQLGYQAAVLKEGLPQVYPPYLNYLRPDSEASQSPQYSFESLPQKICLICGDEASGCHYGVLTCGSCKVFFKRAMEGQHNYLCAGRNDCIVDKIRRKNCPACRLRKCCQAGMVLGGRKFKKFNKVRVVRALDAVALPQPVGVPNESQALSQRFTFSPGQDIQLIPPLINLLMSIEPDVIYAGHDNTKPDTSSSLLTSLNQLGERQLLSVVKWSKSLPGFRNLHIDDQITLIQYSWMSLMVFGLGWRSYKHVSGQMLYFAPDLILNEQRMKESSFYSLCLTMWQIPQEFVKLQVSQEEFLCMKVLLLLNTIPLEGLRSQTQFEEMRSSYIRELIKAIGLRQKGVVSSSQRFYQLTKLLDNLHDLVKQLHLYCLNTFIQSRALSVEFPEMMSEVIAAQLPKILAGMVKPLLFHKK
Androgen receptor (Homo sapiens), sequence (P10275 whole entry, looked up): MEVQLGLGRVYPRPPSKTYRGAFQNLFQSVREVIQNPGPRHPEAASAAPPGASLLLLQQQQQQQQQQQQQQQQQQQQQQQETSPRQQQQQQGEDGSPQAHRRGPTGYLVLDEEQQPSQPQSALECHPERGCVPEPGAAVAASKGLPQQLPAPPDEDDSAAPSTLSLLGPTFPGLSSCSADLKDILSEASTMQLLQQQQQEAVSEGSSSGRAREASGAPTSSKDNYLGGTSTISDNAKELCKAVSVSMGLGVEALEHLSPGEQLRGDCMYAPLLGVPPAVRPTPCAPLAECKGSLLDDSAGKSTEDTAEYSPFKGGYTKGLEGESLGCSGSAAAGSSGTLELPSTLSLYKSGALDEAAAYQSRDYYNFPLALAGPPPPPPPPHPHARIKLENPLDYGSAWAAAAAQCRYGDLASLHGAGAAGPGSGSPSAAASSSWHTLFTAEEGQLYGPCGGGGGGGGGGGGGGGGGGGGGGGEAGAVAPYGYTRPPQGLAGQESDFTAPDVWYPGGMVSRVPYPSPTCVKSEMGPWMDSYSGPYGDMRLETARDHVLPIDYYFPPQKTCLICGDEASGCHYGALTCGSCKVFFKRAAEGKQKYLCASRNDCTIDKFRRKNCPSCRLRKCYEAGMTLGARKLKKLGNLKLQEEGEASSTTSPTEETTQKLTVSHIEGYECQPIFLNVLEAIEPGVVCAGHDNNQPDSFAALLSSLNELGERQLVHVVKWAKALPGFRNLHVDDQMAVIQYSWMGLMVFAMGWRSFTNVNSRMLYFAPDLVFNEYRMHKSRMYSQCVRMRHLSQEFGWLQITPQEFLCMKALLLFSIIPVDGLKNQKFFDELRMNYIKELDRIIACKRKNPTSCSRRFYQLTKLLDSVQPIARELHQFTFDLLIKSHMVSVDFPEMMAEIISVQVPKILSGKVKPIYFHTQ
Estrogen receptor beta (Homo sapiens), sequence (Q92731 whole entry, looked up): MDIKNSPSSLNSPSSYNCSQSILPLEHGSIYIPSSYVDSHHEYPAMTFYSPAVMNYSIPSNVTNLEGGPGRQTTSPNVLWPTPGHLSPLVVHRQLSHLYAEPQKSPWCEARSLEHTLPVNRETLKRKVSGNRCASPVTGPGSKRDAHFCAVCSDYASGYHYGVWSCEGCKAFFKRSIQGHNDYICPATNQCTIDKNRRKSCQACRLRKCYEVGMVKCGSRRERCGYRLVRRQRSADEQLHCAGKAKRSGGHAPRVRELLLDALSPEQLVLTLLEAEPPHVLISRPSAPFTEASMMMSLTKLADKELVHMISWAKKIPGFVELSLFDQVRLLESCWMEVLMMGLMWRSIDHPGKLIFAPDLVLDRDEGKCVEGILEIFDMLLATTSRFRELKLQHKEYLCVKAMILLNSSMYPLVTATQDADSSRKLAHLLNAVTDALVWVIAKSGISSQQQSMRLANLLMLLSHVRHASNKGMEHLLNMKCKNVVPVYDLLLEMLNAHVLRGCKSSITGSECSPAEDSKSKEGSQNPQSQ
Thyrotropin receptor (Homo sapiens), sequence (P16473 whole entry, looked up): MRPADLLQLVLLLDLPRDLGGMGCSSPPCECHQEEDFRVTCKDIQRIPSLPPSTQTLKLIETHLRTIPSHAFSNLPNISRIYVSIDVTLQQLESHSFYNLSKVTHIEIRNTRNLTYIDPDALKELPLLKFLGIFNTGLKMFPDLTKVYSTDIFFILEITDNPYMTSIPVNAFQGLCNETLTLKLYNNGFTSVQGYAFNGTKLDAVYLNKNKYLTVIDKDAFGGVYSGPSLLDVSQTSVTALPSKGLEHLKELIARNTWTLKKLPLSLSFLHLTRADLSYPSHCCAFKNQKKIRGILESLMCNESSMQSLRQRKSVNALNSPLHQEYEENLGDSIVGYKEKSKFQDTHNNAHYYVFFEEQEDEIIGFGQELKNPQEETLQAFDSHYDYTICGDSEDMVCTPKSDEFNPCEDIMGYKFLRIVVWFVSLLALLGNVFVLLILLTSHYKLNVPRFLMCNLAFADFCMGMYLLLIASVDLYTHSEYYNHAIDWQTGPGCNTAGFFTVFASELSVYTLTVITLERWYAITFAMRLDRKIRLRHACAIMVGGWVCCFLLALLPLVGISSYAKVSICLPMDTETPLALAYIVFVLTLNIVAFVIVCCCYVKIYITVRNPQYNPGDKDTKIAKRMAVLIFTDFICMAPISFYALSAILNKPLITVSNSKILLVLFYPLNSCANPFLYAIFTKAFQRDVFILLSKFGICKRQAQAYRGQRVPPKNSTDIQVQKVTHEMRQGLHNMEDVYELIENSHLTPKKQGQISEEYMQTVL
Estrogen receptor (Homo sapiens), sequence (P03372 whole entry, looked up): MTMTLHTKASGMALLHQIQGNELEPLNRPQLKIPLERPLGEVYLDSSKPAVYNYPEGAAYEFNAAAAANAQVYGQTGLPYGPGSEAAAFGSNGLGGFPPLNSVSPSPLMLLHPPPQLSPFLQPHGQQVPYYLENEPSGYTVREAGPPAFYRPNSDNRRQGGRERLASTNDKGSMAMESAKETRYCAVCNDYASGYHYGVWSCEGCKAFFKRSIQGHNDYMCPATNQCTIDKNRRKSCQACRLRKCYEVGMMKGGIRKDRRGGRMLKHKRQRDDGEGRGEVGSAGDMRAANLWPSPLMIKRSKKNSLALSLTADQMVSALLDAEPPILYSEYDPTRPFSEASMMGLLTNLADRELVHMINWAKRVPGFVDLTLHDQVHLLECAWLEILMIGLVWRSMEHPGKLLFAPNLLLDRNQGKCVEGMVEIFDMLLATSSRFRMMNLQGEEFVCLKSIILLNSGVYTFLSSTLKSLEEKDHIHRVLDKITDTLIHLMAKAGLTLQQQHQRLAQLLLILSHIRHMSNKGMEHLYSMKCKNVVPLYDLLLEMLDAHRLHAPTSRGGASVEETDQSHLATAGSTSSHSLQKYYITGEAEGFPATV
Thyrotropin-releasing hormone receptor (Homo sapiens), sequence (P34981 whole entry, looked up): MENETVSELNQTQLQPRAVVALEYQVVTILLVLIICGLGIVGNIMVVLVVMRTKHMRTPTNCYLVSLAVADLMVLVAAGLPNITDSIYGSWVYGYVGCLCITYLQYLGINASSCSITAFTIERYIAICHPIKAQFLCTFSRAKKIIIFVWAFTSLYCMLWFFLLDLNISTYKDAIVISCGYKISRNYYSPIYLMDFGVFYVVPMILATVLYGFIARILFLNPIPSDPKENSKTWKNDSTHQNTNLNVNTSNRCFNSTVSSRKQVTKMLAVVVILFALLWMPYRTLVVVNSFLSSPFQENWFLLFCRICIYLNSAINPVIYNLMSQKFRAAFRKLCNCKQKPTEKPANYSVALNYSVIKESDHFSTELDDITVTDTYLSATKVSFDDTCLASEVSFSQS

| SMILES | Potency [1] | Potency [2] | outcome [3] | Potency [4] | Potency [5] | Potency [6] | Potency [7] | outcome [8] | Potency [9] | Potency [10] | Potency [11] | Potency [12] | Potency [13] | outcome [14] | outcome [15] | outcome [16] | Potency [17] | Potency [18] | outcome [19] | outcome [20] |
| --- | --- | --- | --- | --- | --- | --- | --- | --- | --- | --- | --- | --- | --- | --- | --- | --- | --- | --- | --- | --- |
| CC(=O)O[C@H]1CC[C@@]2(C)C(=CC[C@@H]3[C@@H]2CC[C@]2(C)C(C(C)=O)=CC[C@@H]32)C1 | inactive | inactive | inactive | inactive | inactive | inactive | inactive | inactive | inactive | inactive | inactive | inactive | inactive | inactive | inactive | inactive | – | – | – | – |
| CNCCC(Oc1ccccc1OC)c1ccccc1 (centres undefined) | inactive | inactive | inactive | inactive | inactive | inactive | – | inactive | inactive | inactive | inactive | inactive | – | inactive | inactive | inactive | inactive | inactive | inactive | – |
| FC(F)(F)c1ccccc1 | inactive | inactive | inactive | inactive | inactive | inactive | – | inactive | inactive | inactive | inactive | inactive | inactive | inactive | inactive | inactive | – | inactive | inactive | inactive |
| CCOC(=O)C(Br)c1ccccc1 (centres undefined) | inactive | inactive | inactive | inactive | inactive | inactive | – | inactive | inactive | inactive | inactive | inactive | inactive | inactive | – | – | inactive | inactive | inactive | inactive |
| ICCc1ccccc1 | inactive | 16.9 µM (active) | inactive | inactive | inactive | inactive | – | inactive | inactive | inactive | – | 59.9 µM (active) | 59.9 µM (active) | inactive | inactive | inactive | – | 59.9 µM (active) | inactive | inactive |
| Cc1cccc(C)c1NC(=O)CN1CCCCCC1 | inactive | inactive | inactive | inactive | inactive | inactive | – | inactive | inactive | inactive | – | inactive | inactive | inactive | inactive | – | – | – | inactive | inactive |
| Cc1cc(S(=O)(=O)O)c(N)cc1Cl | inactive | inactive | inactive | inactive | inactive | inactive | inactive | inactive | inactive | inactive | inactive | inactive | inactive | inactive | – | inactive | – | inactive | inactive | – |
| Cc1ccc(C)c(N)c1 | inactive | inactive | inactive | inactive | inactive | inactive | – | inactive | inactive | inactive | inactive | inactive | inactive | inactive | – | – | inactive | inactive | inactive | – |
| CCOc1ccc(OCC)c(Cl)c1 | inactive | inactive | inactive | inactive | inactive | inactive | – | inactive | inactive | inactive | inactive | inactive | inactive | inactive | – | inactive | inactive | – | inactive | – |
| CC(=O)OC1C2(C)CCC(C2)C1(C)C (centres undefined) | inactive | inactive | inactive | inactive | inactive | inactive | – | inactive | inactive | – | inactive | inactive | inactive | inactive | inactive | – | inactive | inactive | inactive | – |
| c1ccc(CN(CC2=NCCN2)c2ccccc2)cc1 | inactive | inactive | inactive | inactive | inactive | inactive | – | inactive | inactive | inactive | inactive | inactive | inactive | inactive | inactive | – | inactive | – | inactive | inactive |
| Cc1ncc(CO)c(CN)c1O | inactive | inactive | inactive | inactive | inactive | inactive | inactive | inactive | inactive | inactive | inactive | inactive | inactive | inactive | inactive | inactive | inactive | inactive | inactive | inactive |
| CN1CCN(c2c(F)cc3c(=O)c(C(=O)O)cn(CCF)c3c2F)CC1 | inactive | inactive | inactive | inactive | inactive | inactive | – | inactive | inactive | inactive | inactive | inactive | inactive | inactive | inactive | inactive | inactive | – | inactive | – |
| COc1ccc(S(=O)(=O)Nc2nnc(CC(C)C)s2)cc1 | inactive | inactive | inactive | inactive | inactive | inactive | – | inactive | inactive | inactive | inactive | – | inactive | inactive | inactive | – | – | inactive | inactive | – |
| CC(CNC1CCCCC1)OC(=O)c1ccccc1 (centres undefined) | inactive | inactive | inactive | inactive | inactive | inactive | – | inactive | inactive | – | inactive | inactive | inactive | inactive | inactive | inactive | inactive | inactive | inactive | – |
| O=C(Cl)c1cccc([N+](=O)[O-])c1 | inactive | inactive | inactive | inactive | inactive | inactive | – | inactive | inactive | inactive | inactive | inactive | inactive | inactive | inactive | – | inactive | inactive | inactive | inactive |
